High-throughput results deposited in PubChem BioAssay by several laboratories.
This is a sample that favours compounds with a hit; in the whole collection about 3.8% have one here.
ADAM10 inh – human ADAM10 inhibitors, primary screen, biochemical, QFRET, HTS | Disintegrin and metalloproteinase domain-containing protein 10 (Homo sapiens), O14672 | inhibition, % at 7 µM | 370,000 tested, 0.62% active | recombinant ADAM10, EDANS/DABCYL FRET peptide cleavage, 3 h;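 active means inhibition above a per-campaign cutoff equal to the mean of compounds falling between control-based bounds plus 3 SD, cut at about 20% in these data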;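 further: 0% = DMSO wells while the 100% control is not disclosed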
Target sequence (O14672 214-748 limits assumed): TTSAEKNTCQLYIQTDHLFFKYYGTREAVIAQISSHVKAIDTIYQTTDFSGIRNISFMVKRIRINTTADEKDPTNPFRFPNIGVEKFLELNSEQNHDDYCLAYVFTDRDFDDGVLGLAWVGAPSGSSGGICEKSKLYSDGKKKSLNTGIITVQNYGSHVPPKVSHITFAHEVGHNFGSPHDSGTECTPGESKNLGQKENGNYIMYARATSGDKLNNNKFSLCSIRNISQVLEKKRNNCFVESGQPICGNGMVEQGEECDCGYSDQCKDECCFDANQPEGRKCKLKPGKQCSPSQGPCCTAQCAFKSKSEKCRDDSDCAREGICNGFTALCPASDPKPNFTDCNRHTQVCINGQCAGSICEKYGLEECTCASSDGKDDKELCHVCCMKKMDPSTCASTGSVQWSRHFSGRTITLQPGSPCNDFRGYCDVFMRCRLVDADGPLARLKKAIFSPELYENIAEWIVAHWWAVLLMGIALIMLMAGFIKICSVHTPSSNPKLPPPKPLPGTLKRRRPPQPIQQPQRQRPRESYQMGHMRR
FGF22 binding – binders of human FGF22 protein, primary screen, FGF22 synaptogenesis inhibitor project, biophysical, thermal shift, single point; AID 651658, 2012; Fibroblast growth factor 22 (Homo sapiens), Q9HCT0; activity (Tm shift, normalised), % at 9.99 µM; recombinant FGF22 thermal shift, SYPRO orange fluorescence; percent of sucrose octasulfate shift, DMSO zero; 340,000 tested, 1.5% active;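 active means mean Tm shift, scaled 0 neutral to 100 positive control, at about 1.3% or above, every replicate too, limit read from the data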
proKLK7 act – proKLK7 zymogen activators, primary screen, biochemical, fluorescence intensity; Kallikrein-7 (Homo sapiens), P49862; purified proKLK7, EDANS-DABCYL substrate fluorescence; 100% is mature enzyme control, 0% vehicle; activation, % at 7 µM; 370,000 tested, 0.9% active;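 active means activation above the mean of all tested compounds plus 3 SD, computed per campaign excluding outliers beyond control limits, cut at about 13% in these data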
ADAM17 inh – ADAM17 inhibitors, primary screen, biochemical, QFRET; Disintegrin and metalloproteinase domain-containing protein 17 (Homo sapiens), P78536; recombinant ADAM17, EDANS/DABCYL FRET peptide cleavage; inhibition, % at 6.95 µM; 370,000 tested, 0.83% active;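 active means inhibition above the mean of compounds lying between control limits plus 3 SD, set per campaign, cut at about 8.5% in these data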;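 further: 0% = DMSO-only wells as the low control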
rRNA inh HTS – reduced GFP signal of wild-type E. coli, primary screen, bacterial rRNA inhibitor project, GFP/RFP fluorescence, OD600, single point | GFP signal change (wild-type ribosome), % (test concentration not listed) | E. coli WT GFP vs humanized-ribosome RFP mutants, 24 h; hits give low values; DMSO median 0, no signal -100 | 350,000 tested, 1.6% active | AID 720706, 2013;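 active means significant combined selectivity score with lowered wild-type GFP, culture density cut under 30%, mutant RFP and density less affected; inactive means any of these conditions unmet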
An asterisk follows results filed as active.

Screening O=C(CNC(=O)c1ccc(Cl)cc1)OC1CCOC1=O (stereo unspecified) returned ADAM10 inh 8, FGF22 binding 43*, proKLK7 act 0, ADAM17 inh 0 and rRNA inh HTS 8.
Screening COc1ccc(C2CC(=O)C=C(NCc3ccc4c(c3)OCO4)C2)cc1 (stereo unspecified) returned ADAM10 inh -8, FGF22 binding 0, proKLK7 act 0, ADAM17 inh -5 and rRNA inh HTS -24*.
Screening O=C(Nc1ccc(C(F)(F)F)cc1)c1csc(-c2ccncc2)n1 returned ADAM10 inh 18, FGF22 binding 43*, proKLK7 act 1, ADAM17 inh 8 and rRNA inh HTS -3.
Screening Cc1cc(N=Nc2c(O)c3ccccc3[nH]c2=O)ccc1N=Nc1ccc(C(=O)N(C)C)cc1 returned ADAM10 inh -8, FGF22 binding 0, proKLK7 act -1, ADAM17 inh 3 and rRNA inh HTS 5.
For C[C@@H]1CCCCO[C@H](CN(C)C(=O)C2CCCCC2)[C@H](C)CN([C@@H](C)CO)C(=O)c2cc(NS(=O)(=O)c3ccc(F)cc3)ccc2O1 the results were FGF22 binding 0 and rRNA inh HTS -7.
`N#C/C(=C(/O)CCl)c1nc2ccccc2[nH]1` gave ADAM10 inh -54, FGF22 binding 0, proKLK7 act -2, ADAM17 inh -18 and rRNA inh HTS -16*.
`COc1cc(/C=C/c2ccc3cccc([N+](=O)[O-])c3n2)ccc1OCC(=O)O` gave ADAM10 inh -4, FGF22 binding 0, proKLK7 act 0, ADAM17 inh -1 and rRNA inh HTS -12.
For COCC(=O)Nc1ccc2c(c1)[C@H]1C[C@H](CC(=O)NCc3cc(F)ccc3F)O[C@@H](CO)[C@H]1O2 the results were FGF22 binding 0 and rRNA inh HTS -1.
For COc1cccc(C(=O)OCn2nnc3ccccc3c2=O)c1 the results were ADAM10 inh 5, FGF22 binding 0, proKLK7 act 0, ADAM17 inh -1 and rRNA inh HTS -22*.
For Cc1noc(C)c1S(=O)(=O)N(C)C[C@@H]1Oc2ccc(NC(=O)CCCCCC(=O)Nc3ccccc3N)cc2CC(=O)N([C@@H](C)CO)C[C@@H]1C the results were FGF22 binding 0 and rRNA inh HTS 2.
C=CCn1c(O)c(N=NC(=S)Nc2ccccc2F)c2ccccc21 was read as ADAM10 inh 13, FGF22 binding 42, proKLK7 act 0, ADAM17 inh 6 and rRNA inh HTS -21*.
Screening C[C@H]1CN([C@@H](C)CO)C(=O)c2cccc(NC(=O)Nc3ccc4c(c3)OCO4)c2O[C@H]1CN(C)CC1CCCCC1 returned FGF22 binding -1 and rRNA inh HTS 2.
C[C@H]1CCCCO[C@@H](CN(C)Cc2ccc(C(=O)O)cc2)[C@@H](C)CN([C@@H](C)CO)C(=O)c2cc(NS(=O)(=O)c3ccccc3)ccc2O1 was read as FGF22 binding 0 and rRNA inh HTS -2.
Screening COCc1cc(C)nc(OCC(=O)N/N=C/c2ccc(O)cc2O)c1C#N returned ADAM10 inh -29, FGF22 binding 44*, proKLK7 act 0, ADAM17 inh -8 and rRNA inh HTS 3.
`O=C(NNC(=S)NC(=O)c1ccccc1)c1cccnc1` gave ADAM10 inh -1, FGF22 binding 0, proKLK7 act -1, ADAM17 inh -4 and rRNA inh HTS -14.
For Nc1c(C(=O)NCCc2ccccc2)nnn1Cc1ccc(Br)cc1F the results were ADAM10 inh 6, FGF22 binding 43*, proKLK7 act 0, ADAM17 inh 2 and rRNA inh HTS 7.
C[C@H]1CN(C)C(=O)Cc2cc([N+](=O)[O-])ccc2O[C@H]1CN(C)C(=O)OC(C)(C)C was read as rRNA inh HTS -1.
For COc1ccc(CCNC(=O)c2cc(-c3ccc(C)cc3O)n[nH]2)cc1OC the results were ADAM10 inh 2, proKLK7 act 0 and ADAM17 inh 3.
Cc1cc(=O)c2ccccc2n1CC(=O)NCc1ccccc1 was read as ADAM10 inh 3, proKLK7 act 0 and ADAM17 inh 0.
Screening CNC(=O)c1ccc(NC(=O)/C=C/c2cccc(F)c2)cc1 returned ADAM10 inh 6, FGF22 binding 44*, proKLK7 act 1, ADAM17 inh 3 and rRNA inh HTS 14.
CCOc1ccc(NC(=O)CN(C)CC(=O)Nc2ccc(Br)cc2F)cc1OCC was read as ADAM10 inh 0, FGF22 binding 0, proKLK7 act 1, ADAM17 inh -3 and rRNA inh HTS -28*.
Screening O=C1NC[C@H](CCCCN2C[C@H](Cc3ccccc3)N(CCc3ccc(O)cc3)C(=O)C2=O)N(CCc2ccccc2)C1=O returned ADAM10 inh -18, FGF22 binding 0, proKLK7 act 0, ADAM17 inh -3 and rRNA inh HTS -18*.
Screening Cn1c(SCc2cccc(Br)c2)nnc1-c1ccccn1 returned ADAM10 inh 5, FGF22 binding 0, proKLK7 act 0, ADAM17 inh -2 and rRNA inh HTS -35*.
Screening Cc1ccc(-c2nn(CCC(=O)O)cc2/C=C\C(=O)c2ccc(Br)cc2)cc1 returned ADAM10 inh 11, FGF22 binding 15*, proKLK7 act 0, ADAM17 inh 3 and rRNA inh HTS -60.
O=C(CSCc1c(Cl)cccc1Cl)NN=C1CCCC1 was read as ADAM10 inh 10, FGF22 binding 0, proKLK7 act 0, ADAM17 inh 3 and rRNA inh HTS -8.
Screening CC(C)NC(=O)N1[C@H](C#N)[C@@H](c2ccccc2-c2ccc(F)cc2)[C@@H]1CO returned FGF22 binding 1 and rRNA inh HTS -4.
`Cc1ccc(CNC(=O)CNC(=S)N(Cc2ccccc2)Cc2ccccc2F)cc1` gave ADAM10 inh 13, FGF22 binding 0, proKLK7 act 1, ADAM17 inh 4 and rRNA inh HTS -30*.
Screening Cc1cc(C(=O)NCCC2=CCCCC2)ccc1[N+](=O)[O-] returned ADAM10 inh 0, FGF22 binding 0, proKLK7 act 0, ADAM17 inh 1 and rRNA inh HTS -35*.
`CC(=O)c1ccc(Nc2c3c(nc4ccccc24)CCCC3)cc1` gave ADAM10 inh -3, FGF22 binding 0, proKLK7 act 0, ADAM17 inh -3 and rRNA inh HTS -35*.
Cc1ccc(C(=O)N/C(=C\c2ccc(Br)cc2)c2nc(=S)[nH][nH]2)cc1 was read as ADAM10 inh 5, FGF22 binding 0, proKLK7 act 0, ADAM17 inh 3 and rRNA inh HTS -25*.
